# Laboratory results from PubChem BioAssay AID1224921 (Broad Institute, 2016).
# The campaign covered roughly 1,400 compounds. About 350 (25%) were called active. Roughly 2% stayed inconclusive and do not appear here. These entries were drawn from the full list. Measured potencies and affinities stand elsewhere. Unmarked numbers belong to inactive results. No rule for the calls is given here.
# Experiment: C. difficile growth inhibition, confirmation, 4-point retest (AID 1224921);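 also: plate controls were DMSO wells for no effect and levofloxacin 16 µg/mL wells for full effect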
# Conditions: Clostridioides difficile clinical isolate growth, OD600, 24 h, stronger effect = lower value; at 30 µM unless noted
row,SMILES,max activity
1,C[C@H]1CN([C@@H](C)CO)S(=O)(=O)c2ccc(C3=CCCCC3)cc2O[C@H]1CN(C)C(=O)C1CCCCC1,30.6%
2,C[C@@H]1CN([C@H](C)CO)C(=O)c2cc(Br)cnc2O[C@H]1CN(C)C(=O)c1ccccc1,-3.07% [at 8 µM]
3,C[C@H]1CN([C@@H](C)CO)S(=O)(=O)c2ccc(C#CC3CCCCC3)cc2O[C@H]1CN(C)Cc1cccnc1,35.6%
4,CO[C@H]1CN(C)C(=O)c2cc(NC(=O)c3ccc(F)cc3)ccc2OC[C@@H](C)N(C(C)=O)C[C@H]1C,-8.16% [at 1.95 µM]
5,C[C@H](C(=O)N(C)C[C@H]1OCc2ccccc2-c2ccccc2C(=O)N([C@@H](C)CO)C[C@H]1C)c1ccccc1,18.3%
6,C[C@@H]1CN([C@H](C)CO)C(=O)c2cc(NC(=O)Nc3cccc4ccccc34)ccc2O[C@@H](C)CCCCO[C@H]1CN(C)S(=O)(=O)c1ccc(F)cc1,36.9%
7,C[C@@H]1CN([C@@H](C)CO)C(=O)Cc2cc(NC(=O)NC3CCCCC3)ccc2O[C@@H]1CN(C)S(=O)(=O)c1ccc(Cl)cc1,20.4%
8,C[C@@H]1CN([C@@H](C)CO)S(=O)(=O)c2ccc(C#CC3CC3)cc2O[C@H]1CN(C)Cc1cccnc1,34.2%
9,CCCNC(=O)N1C[C@H](C)[C@@H](OC)CN(C)C(=O)c2cc(NC(C)=O)ccc2OC[C@@H]1C,-10.9% [at 1.95 µM]
10,COc1ccc(NC(=O)N[C@@H]2C=C[C@H](CC(=O)NC3CCCCC3)O[C@@H]2CO)cc1,13.1% [at 1.95 µM]
11,CCC(=O)N(C)C[C@@H]1Oc2cc(C#CCC3CCCC3)ccc2S(=O)(=O)N([C@@H](C)CO)C[C@H]1C,27.8%
12,O=C(C[C@H]1C=C[C@H](NC(=O)CCN2CCCCC2)[C@H](CO)O1)Nc1ccc(-c2ccccc2)cc1,11.2%
13,CCCC#Cc1ccc([C@@H]2[C@H](C#N)N(S(=O)(=O)c3cccc(F)c3)[C@H]2CO)cc1,21.1%
14,COc1ccc(NC(=O)N(C)C[C@@H]2Oc3ncc(-c4cccnc4)cc3C(=O)N([C@@H](C)CO)C[C@@H]2C)cc1,-18.5% [at 8 µM]
15,CC(C)CC#Cc1ccc2c(c1)O[C@@H](CN(C)C(=O)c1ccccc1F)[C@@H](C)CN([C@@H](C)CO)S2(=O)=O,18%
16,O=C(C[C@H]1CC[C@H]2[C@@H](COC[C@@H](O)CN2Cc2cccc(Cl)c2)O1)NCC1CCCCC1,11.9% [at 8 µM]
17,COc1ccccc1S(=O)(=O)N(C)C[C@H]1Oc2cc(C#CCC(C)C)ccc2S(=O)(=O)N([C@@H](C)CO)C[C@@H]1C,10.5%
18,C[C@H]1CN([C@@H](C)CO)S(=O)(=O)c2ccc(Br)cc2O[C@@H]1CN(C)Cc1cccc(F)c1,41.5%
19,C[C@H]1CN([C@@H](C)CO)C(=O)c2c(c3ccccc3n2C)-c2ccccc2CO[C@H]1CN(C)S(=O)(=O)CC(F)(F)F,14.7%

row,SMILES,max activity
1,CCCC(=O)Nc1ccc2c(c1)OC[C@H](C)N(Cc1ccncc1)C[C@@H](C)[C@H](OC)CN(C)C2=O,14.3%
2,CCCN1C[C@@H](C)[C@@H](OC)CN(C)C(=O)c2cc(NC(=O)CC)ccc2OC[C@H]1C,-7.79% [at 0.5 µM]
3,CO[C@@H]1CN(C)C(=O)c2cc(NS(=O)(=O)c3cccc(F)c3)ccc2OC[C@@H](C)N(Cc2cc(F)ccc2F)C[C@@H]1C,14.2%
4,NC(=O)[C@@H]1[C@H]2C(=O)O[C@H](c3ccccc3)[C@H](c3ccccc3)N2[C@H](c2ccc(O)cc2)[C@@]12C(=O)Nc1ccc(C#CC3=CCCCC3)cc12,21.8%
5,CCCN1C[C@H](C)[C@@H](OC)CN(C)C(=O)c2ccc(NC(=O)Nc3c(C)noc3C)cc2OC[C@@H]1C,29.7%
6,C[C@@H]1CN([C@@H](C)CO)C(=O)c2ccccc2-c2ccccc2CO[C@H]1CN(C)C(=O)c1ccc(F)cc1,-6.68% [at 8 µM]
7,C[C@@H]1CN([C@@H](C)CO)C(=O)Cc2cc(NC(=O)c3ccncc3)ccc2O[C@@H]1CN(C)Cc1ccc(-c2ccccc2)cc1,41.4%
8,N#C[C@H]1[C@@H](c2ccc(C#CC3CCCCC3)cc2)[C@@H](CO)N1C(=O)Cc1ccccn1,24.3% [at 0.5 µM]
9,C[C@H](CO)N1C[C@H](C)[C@@H](CN(C)Cc2ccccc2)Oc2ccc(NS(C)(=O)=O)cc2CC1=O,28% [at 35 µM]
10,CO[C@@H]1CN(C)C(=O)c2ccc(NC(=O)c3ccc(F)cc3)cc2OC[C@@H](C)N(C(=O)c2ccc(F)cc2)C[C@@H]1C,-7.95% [at 0.5 µM]
11,C[C@@H](NC(=O)C[C@H]1C=C[C@H](NC(=O)C2CCC2)[C@@H](CO)O1)c1ccccc1,-13.6% [at 0.5 µM]
12,CCC(=O)N1C[C@H](C)[C@H](OC)CN(C)C(=O)c2cc(NS(=O)(=O)CC)ccc2OC[C@H]1C,-9.49% [at 1.95 µM]
13,C[C@H]1CN([C@@H](C)CO)S(=O)(=O)c2ccc(C#CC3CC3)cc2O[C@@H]1CN(C)Cc1ccncc1,47%
14,C[C@@H]1CN([C@@H](C)CO)C(=O)c2c(c3ccccc3n2C)-c2ccccc2CO[C@@H]1CN(C)Cc1cccc(C(=O)O)c1,-12.2% [at 8 µM]
15,Cc1ccc(F)cc1S(=O)(=O)N[C@H]1CCN(Cc2ccc(OC(C)C)cc2)C1,21.6%
16,COc1ccc(CN(C)C[C@H]2Oc3c(NC(=O)Nc4ccc(C(F)(F)F)cc4)cccc3C(=O)N([C@@H](C)CO)C[C@@H]2C)cc1,32.3% [at 8 µM]
17,COc1ccc(CN(C)C[C@@H]2Oc3c(NC(=O)Nc4ccc(C(F)(F)F)cc4)cccc3C(=O)N([C@@H](C)CO)C[C@H]2C)cc1,38%
18,COc1cccc(S(=O)(=O)N[C@@H]2CC[C@H](CCN)O[C@@H]2CO)c1,-11.8% [at 1.95 µM]
